In ChEMBL document CHEMBL3988442, “University of Dundee, Small-Polar-MMV Screening Library” (2021) one finds Percent Effect data, which are given here for eleven compounds.

For some of these results: Measured potencies and affinities stand elsewhere.

What all share (design): scale not given: direction of the effect not stated beside the values
The target of experiment [1] is Protein translocase subunit SecA (Escherichia coli (strain K12)) (UniProt P10408). As to the kind of experiment: Assay to Identify E. coli SecA ATPase Inhibitors. It is filed as functional. The conditions noted are these: 30 µM.
For experiment [2], the target named is T1, Ubiquitin-activating enzyme e1, putative (Leishmania donovani (strain BPK282A1)) (UniProt E9BSI1).
T1 sequence (whole entry): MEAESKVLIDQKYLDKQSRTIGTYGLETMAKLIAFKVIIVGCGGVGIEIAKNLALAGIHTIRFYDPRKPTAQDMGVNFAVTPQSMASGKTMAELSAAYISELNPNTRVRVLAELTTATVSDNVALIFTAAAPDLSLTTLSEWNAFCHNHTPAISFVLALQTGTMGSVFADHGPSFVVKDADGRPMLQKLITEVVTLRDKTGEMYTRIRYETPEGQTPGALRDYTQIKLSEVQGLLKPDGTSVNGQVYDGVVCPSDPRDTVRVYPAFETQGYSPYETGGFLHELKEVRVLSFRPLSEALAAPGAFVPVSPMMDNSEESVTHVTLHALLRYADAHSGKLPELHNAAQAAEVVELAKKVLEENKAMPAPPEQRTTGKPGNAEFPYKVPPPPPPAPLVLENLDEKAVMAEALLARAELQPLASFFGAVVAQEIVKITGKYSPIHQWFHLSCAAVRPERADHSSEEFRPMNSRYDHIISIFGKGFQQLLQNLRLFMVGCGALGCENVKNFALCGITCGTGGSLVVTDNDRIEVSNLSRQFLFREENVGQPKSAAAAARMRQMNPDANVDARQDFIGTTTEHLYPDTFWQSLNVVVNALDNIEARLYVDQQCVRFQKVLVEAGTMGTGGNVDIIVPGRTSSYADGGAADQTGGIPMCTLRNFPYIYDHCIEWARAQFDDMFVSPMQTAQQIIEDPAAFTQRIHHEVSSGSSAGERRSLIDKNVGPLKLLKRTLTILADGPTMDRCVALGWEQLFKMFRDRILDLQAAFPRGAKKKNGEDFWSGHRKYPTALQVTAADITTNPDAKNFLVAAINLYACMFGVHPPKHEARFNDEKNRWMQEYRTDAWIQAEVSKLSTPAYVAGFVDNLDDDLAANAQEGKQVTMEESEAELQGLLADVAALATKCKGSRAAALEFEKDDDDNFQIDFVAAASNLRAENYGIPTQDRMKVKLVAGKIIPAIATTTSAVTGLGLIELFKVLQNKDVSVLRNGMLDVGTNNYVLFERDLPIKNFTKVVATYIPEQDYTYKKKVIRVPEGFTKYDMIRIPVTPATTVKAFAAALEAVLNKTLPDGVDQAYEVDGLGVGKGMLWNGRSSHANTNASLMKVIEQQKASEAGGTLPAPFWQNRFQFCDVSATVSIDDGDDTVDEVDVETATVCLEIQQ
As to the kind of experiment: Leishmania donovani Ubiquitin Activating Enzyme (LdE1). The class given is functional. The conditions noted are these: 30 µM.

For experiment [3], the target named is AMP-activated protein kinase, AMPK (Homo sapiens) (UniProt P54646+O43741+P54619+Q9UGJ0+Q9Y478+Q13131+Q9UGI9). As to the kind of experiment: AMP-dependent Kinase enzyme assay. An in vitro enzyme assay that detects ADP turnover that is directly proportional to AMPK activity. This uses naive AMPK that is activated during the assay with MK-8722. It is filed as functional. The conditions noted are these: 30 µM.

The target in experiment [4] is Sialic acid-binding Ig-like lectin 9 (Homo sapiens) (UniProt Q9Y336). Nature of the experiment: Hs-Siglec9 ALPHAscreen SOP 20170721. The conditions noted are these: 10 µM. A general note: Alpha assays give light when donor and acceptor beads are brought close together.
The test system of experiment [5] is Trypanosoma cruzi. Nature of the experiment: Trypanosoma cruzi phosphomannomutase and mannose-1-phosphate guanylyltransferase assay. It is filed as functional. Conditions: 10 µM.
The target of experiment [6] is T2, Arginase-2, mitochondrial (Homo sapiens) (UniProt P78540).
T2 sequence (whole entry): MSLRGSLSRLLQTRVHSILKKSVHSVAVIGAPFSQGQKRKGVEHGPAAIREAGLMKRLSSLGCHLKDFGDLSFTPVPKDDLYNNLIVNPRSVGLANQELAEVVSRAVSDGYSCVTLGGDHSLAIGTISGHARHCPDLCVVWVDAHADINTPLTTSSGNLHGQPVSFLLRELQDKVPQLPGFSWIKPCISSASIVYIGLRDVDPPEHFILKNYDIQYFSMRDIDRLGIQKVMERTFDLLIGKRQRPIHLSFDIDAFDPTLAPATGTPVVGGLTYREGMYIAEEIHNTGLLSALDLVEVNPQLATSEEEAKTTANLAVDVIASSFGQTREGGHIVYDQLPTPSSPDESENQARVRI
As to the kind of experiment: in vitro enzyme assay to detect the production of urea directly proportional to the activity of Arginase II. Note: in the data most compounds retested in dose-response had high values. It is filed as functional. Conditions: 33.3 µM.

Experiment [7] addresses T3, Proteasome subunit beta (Trypanosoma cruzi) (UniProt O96673).
T3 sequence (whole entry): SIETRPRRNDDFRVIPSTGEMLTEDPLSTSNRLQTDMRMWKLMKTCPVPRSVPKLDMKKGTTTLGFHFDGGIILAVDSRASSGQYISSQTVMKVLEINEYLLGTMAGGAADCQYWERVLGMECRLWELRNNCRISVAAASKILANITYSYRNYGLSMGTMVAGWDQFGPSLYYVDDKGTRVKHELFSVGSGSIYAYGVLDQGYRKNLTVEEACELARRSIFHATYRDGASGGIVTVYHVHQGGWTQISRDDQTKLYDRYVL
Nature of the experiment: Trypanosoma cruzi proteasome chymotrypsin-like activity (TcProtChymo) assay. Note: in the data most compounds retested in dose-response had high values. It is filed as functional. Conditions: 9.37 µM.

For experiment [8], the species on record is Homo sapiens. Nature of the experiment: To identify inhibition of the IFN signalling (Jak-Stat) pathway via expression of an eGFP reporter gene under the control of an IFN-stimulated response element (ISRE) containing MxA promoter. The class given is functional. Conditions: 30 µM. (A reporter such as luciferase makes a cellular process visible.)
The target of experiment [9] is T4, Tyrosyl-tRNA synthetase, putative (Trypanosoma cruzi (strain CL Brener)) (UniProt Q4DSP6).
T4 sequence (whole entry): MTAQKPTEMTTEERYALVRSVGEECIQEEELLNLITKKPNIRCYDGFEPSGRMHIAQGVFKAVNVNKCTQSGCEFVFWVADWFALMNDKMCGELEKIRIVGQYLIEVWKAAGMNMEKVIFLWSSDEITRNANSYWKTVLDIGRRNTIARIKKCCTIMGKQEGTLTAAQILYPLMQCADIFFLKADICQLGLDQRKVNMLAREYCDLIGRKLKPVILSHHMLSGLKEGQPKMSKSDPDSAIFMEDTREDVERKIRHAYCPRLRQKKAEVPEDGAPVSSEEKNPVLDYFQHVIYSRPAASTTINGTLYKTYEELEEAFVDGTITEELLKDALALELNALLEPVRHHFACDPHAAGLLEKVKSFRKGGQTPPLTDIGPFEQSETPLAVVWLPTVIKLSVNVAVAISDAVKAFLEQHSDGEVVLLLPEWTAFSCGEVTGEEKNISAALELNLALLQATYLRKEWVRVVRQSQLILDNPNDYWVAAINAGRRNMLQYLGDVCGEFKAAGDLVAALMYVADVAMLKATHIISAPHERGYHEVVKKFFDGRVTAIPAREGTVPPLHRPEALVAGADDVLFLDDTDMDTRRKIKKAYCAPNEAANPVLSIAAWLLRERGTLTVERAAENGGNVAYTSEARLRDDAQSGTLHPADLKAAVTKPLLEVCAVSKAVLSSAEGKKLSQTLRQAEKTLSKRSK
Nature of the experiment: Trypanosoma cruzi tyrosyl tRNA synthetase (TcYRS) _High Tyrosine SOP. Note: in the data most compounds retested in dose-response had high values. Conditions: 30 µM. The class given is functional.

Experiment [10] addresses T4, Tyrosyl-tRNA synthetase, putative (Trypanosoma cruzi (strain CL Brener)). Nature of the experiment: Trypanosoma cruzi tyrosyl tRNA synthetase (TcYRS) SOP. The class given is functional. The conditions noted are these: 30 µM.
The target of experiment [11] is Chromo domain-containing protein 1 (Saccharomyces cerevisiae (strain ATCC 204508 / S288c) (Baker's yeast)) (UniProt P32657). Nature of the experiment: ScCHD-1 Enzyme Inhibition Assay. Note: in the data most compounds retested in dose-response had high values. The class given is functional. The conditions noted are these: 30 µM.
Sequence of Chromo domain-containing protein 1 (Saccharomyces cerevisiae (strain ATCC 204508 / S288c) (Baker's yeast)) (P32657 whole entry, the tested form may be a part): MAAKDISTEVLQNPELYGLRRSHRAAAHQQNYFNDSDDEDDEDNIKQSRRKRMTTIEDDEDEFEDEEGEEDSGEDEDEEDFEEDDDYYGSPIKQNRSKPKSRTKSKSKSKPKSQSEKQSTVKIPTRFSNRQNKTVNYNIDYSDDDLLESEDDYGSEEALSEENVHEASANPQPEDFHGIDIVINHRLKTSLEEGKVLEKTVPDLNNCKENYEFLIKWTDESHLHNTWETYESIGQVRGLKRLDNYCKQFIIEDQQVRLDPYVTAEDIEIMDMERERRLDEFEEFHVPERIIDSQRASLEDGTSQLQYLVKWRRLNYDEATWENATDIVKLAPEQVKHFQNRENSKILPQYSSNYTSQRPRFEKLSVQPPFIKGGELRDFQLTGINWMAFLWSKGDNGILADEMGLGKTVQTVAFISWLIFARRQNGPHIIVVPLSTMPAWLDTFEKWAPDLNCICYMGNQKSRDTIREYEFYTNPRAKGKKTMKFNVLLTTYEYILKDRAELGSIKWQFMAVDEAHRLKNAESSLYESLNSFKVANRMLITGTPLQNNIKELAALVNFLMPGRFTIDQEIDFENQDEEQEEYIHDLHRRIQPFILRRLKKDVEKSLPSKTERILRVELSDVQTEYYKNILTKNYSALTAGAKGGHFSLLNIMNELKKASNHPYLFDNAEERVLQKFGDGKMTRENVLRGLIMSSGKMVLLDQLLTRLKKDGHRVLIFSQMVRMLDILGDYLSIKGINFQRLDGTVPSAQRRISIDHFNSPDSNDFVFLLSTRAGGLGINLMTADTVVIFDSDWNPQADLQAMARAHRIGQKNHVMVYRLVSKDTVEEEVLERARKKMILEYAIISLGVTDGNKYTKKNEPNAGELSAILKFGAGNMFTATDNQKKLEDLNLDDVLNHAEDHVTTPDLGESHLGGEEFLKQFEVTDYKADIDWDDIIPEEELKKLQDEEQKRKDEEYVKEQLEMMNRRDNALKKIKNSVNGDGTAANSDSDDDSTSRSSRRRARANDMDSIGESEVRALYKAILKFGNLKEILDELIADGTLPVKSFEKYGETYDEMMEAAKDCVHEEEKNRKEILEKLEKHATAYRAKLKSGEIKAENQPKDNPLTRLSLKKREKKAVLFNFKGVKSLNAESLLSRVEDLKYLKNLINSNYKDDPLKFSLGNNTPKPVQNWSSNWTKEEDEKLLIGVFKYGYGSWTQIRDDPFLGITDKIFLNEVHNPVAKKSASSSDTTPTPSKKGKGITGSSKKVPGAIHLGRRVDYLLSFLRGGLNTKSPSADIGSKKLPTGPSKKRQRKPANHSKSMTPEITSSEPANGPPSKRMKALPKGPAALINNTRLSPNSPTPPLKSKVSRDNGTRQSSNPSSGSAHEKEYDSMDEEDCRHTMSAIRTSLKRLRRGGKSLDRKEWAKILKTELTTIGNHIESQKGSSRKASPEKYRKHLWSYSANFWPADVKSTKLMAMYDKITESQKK

Sequence of Sialic acid-binding Ig-like lectin 9 (Homo sapiens) (Q9Y336 whole entry): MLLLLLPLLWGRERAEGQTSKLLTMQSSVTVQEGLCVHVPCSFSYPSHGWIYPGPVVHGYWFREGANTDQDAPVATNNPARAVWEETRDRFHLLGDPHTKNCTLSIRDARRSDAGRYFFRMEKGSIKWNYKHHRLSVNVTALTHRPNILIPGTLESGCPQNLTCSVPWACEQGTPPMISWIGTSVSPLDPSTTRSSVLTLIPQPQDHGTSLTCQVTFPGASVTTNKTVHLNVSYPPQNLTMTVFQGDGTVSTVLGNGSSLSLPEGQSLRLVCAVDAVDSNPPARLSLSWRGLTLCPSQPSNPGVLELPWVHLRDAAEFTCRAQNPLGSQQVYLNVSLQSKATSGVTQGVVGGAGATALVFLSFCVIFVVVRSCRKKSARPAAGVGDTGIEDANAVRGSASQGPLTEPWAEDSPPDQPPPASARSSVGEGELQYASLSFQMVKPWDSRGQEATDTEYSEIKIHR
Sequence of Protein translocase subunit SecA (Escherichia coli (strain K12)) (P10408 whole entry): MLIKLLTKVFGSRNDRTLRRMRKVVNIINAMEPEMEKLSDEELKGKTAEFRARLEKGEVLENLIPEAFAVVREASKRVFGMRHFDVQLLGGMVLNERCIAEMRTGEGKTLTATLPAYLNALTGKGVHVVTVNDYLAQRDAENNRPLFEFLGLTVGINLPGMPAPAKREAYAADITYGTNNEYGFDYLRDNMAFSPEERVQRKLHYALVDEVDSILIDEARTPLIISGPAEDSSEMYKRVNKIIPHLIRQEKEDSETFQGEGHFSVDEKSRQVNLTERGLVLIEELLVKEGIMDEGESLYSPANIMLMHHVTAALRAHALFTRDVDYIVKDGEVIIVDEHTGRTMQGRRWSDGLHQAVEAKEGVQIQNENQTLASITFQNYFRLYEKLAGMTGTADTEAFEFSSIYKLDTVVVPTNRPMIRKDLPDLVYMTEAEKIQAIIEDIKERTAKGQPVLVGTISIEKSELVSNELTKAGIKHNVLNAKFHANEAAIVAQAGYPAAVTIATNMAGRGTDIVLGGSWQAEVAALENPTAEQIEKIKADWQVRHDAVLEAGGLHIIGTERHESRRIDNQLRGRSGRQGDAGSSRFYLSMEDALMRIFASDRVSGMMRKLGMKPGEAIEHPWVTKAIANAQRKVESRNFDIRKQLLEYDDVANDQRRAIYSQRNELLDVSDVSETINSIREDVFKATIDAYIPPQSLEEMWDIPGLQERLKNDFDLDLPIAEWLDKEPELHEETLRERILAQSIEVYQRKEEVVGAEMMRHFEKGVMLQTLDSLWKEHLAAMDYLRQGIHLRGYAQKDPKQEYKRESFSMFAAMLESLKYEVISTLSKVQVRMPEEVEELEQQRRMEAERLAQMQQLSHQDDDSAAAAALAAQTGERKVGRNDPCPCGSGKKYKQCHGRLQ

As to `CC(=O)c1cccc(OCCCC(=O)N(C)Cc2cccc(O)c2)c1`, the Percent Effect in [1] is -2.9%; in [2], 2.7%; in experiment [3] it was 5.1%; in [4] it was 4.56%; in experiment [5], 0.193%; in [6], 4.29%. Further, the Percent Effect in experiment [7] is 3.28%; in experiment [8] it was 8.19%; in experiment [9], -0.529%; in experiment [10], 0%; in experiment [11], -3.66%.

For `CC(Oc1ccccc1C(F)(F)F)C(=O)NS(=O)(=O)C(C)C` (stereo unspecified), the Percent Effect in experiment [1] is 7.54%; in experiment [2] it was 0%; in experiment [3] it was 5.54%; in experiment [4], -3.2%; in experiment [5] it was 4.88%; in experiment [6], -2.92%. Also, the Percent Effect in experiment [7] is 14.1%; in [8], -2.84%; in [9], 6.93%; in [10], 11%; in [11], -6.88%.

Take `CCC1=N[C@@]2(CC[C@@H]3CN(C(=O)NC(C)C)C[C@@H]32)C(=O)N1C`: the Percent Effect in [1] was -5.93%; in experiment [2], 18.9%; in [3] it was -5.97%; in experiment [4], 2.32%; in experiment [5], 3.12%; in [6], 2.92%. For the same compound, the Percent Effect in experiment [7] was 10.9%; in experiment [8], 1.5%; in experiment [9], 3.96%; in experiment [10], 18.3%; in experiment [11], -6.51%.

On to `Cc1noc(NC(=O)c2ccc(Br)s2)n1`, for which the Percent Effect is 1.05% in [1]; -5.26% in experiment [2]; 14.6% in experiment [3]; -3.75% in experiment [4]; -5.13% in experiment [5]; 3.96% in experiment [6]. Further, the Percent Effect was 9.39% in experiment [7]; 40.2% in [8]; -3.45% in [9]; 1.24% in experiment [10]; 15.6% in [11].

Turning to `Cc1cccc(-c2noc(CN3CCCC(Cn4cncn4)C3)n2)c1` (stereo unspecified), the Percent Effect was -6.12% in [1]; 20.2% in experiment [2]; -9.05% in experiment [3]; 10.8% in [4]; 8.59% in [5]; 3.04% in experiment [6]. For the same compound, the Percent Effect in experiment [7] is 5.16%; in experiment [8], 5.05%; in experiment [9], 6.4%; in experiment [10], 21.5%; in [11] it was -4.86%.

As to `Cn1cc(CN2C[C@@H]3CN(Cc4ccoc4)CCO[C@@H]3C2)cn1`, the Percent Effect was -1.93% in [1]; 7.79% in [2]; 7.44% in experiment [3]; 0.861% in [4]; -2.07% in experiment [5]; 7.1% in [6]. Moreover, the Percent Effect is 1.57% in experiment [7]; 10.9% in experiment [8]; 0% in experiment [9]; 16.7% in experiment [10]; -4.4% in [11].

Turning to `CN1CCCC1CNC(=O)CCCOCc1ccccc1` (stereo unspecified), the Percent Effect was -4.32% in experiment [1]; 2.63% in experiment [2]; 1.84% in [3]; 9.93% in [4]; 2.44% in [5]; 2.3% in experiment [6]. Besides, the Percent Effect in [7] was -4.01%; in experiment [8] it was -1.82%; in experiment [9], 5.39%; in experiment [10], 7.32%; in experiment [11], 6%.

As to `Cc1nc(C)n(C2CCCN(C(=O)Cc3cccnc3)C2)n1` (stereo unspecified), the Percent Effect in experiment [1] is -6.21%; in experiment [2] it was 5.41%; in experiment [3], 2.37%; in experiment [4] it was -1.07%; in experiment [5], 0.586%; in experiment [6], 2.5%. Besides, the Percent Effect in [7] was 6.17%; in experiment [8], -10.7%; in experiment [9] it was 5.94%; in [10] it was 11%; in experiment [11], -2.33%.

`CN(Cc1ccc(F)cc1)CC1(O)CCN(C(=O)c2ccccc2)C1` (stereo unspecified): the Percent Effect was -1.26% in experiment [1]; 4.05% in [2]; 9.4% in experiment [3]; 2.19% in experiment [4]; -8.1% in experiment [5]; 1.16% in experiment [6]. In addition, the Percent Effect in [7] worked out at 9.98%; in experiment [8], 15.7%; in experiment [9], 2.15%; in experiment [10], 6.49%; in experiment [11], 13.1%.

Consider `CC(C)NC(=O)[C@H]1C[C@@H]2[C@@H](C1)OCCN2Cc1cnn(C)c1`, for which the Percent Effect in [1] was -3.53%; in [2], 0%; in experiment [3] it was 4.75%; in experiment [4] it was 2.29%; in experiment [5], -5.6%; in experiment [6], -50%. The Percent Effect in experiment [7] is 4.44%; in experiment [8], -6.54%; in experiment [9], 3.12%; in experiment [10] it was 10%; in experiment [11], -4.52%.

Consider `Cc1cc(N2CCN(Cc3ccccc3)CC(O)C2)cc(C)n1` (stereo unspecified), for which the Percent Effect is -7.08% in experiment [1]; -2.7% in [2]; 1.17% in experiment [3]; 11.4% in [4]; -1.74% in experiment [5]; -3.81% in [6]. In addition, the Percent Effect in experiment [7] was 2.07%; in [8], 20.1%; in experiment [9], -0.529%; in [10], 4.88%; in [11], -1.99%.
